This is a sample that favours compounds with a hit; in the whole collection about 3.5% have one here.
GPR151 activ – human GPR151 activation; Q8TDV0; PathHunter beta-arrestin GPR151 cells, luminescence; activation, % at 11.2 µM; hit rate 1% among 650,000; AID 1508602; in the data active = activation above about 4.9%
FBW7 activator – human FBW7 E3 ligase activation, primary screen; hit rate 0.13% among 650,000; AID 1259310; normalized activity (activation), % at 26.1 µM; AlphaScreen FBW7–phospho-cyclin E peptide binding, activator screen; in the data active = normalized activity above about 1.9%;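 also: purified mutant Fbw7 with reduced substrate affinity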
MITF inh – blocks human microphthalmia-associated transcription factor. inhibition, % at 2.6 µM. AID 1259374. AlphaScreen MITF homodimerization, bead proximity signal. hit rate 0.91% among 650,000; in the data active = inhibition above about 50%
TEAD-YAP inh – TEAD-YAP interaction inhibition; HEK-TIYL cells, TEAD-Gal4/YAP UAS-luciferase luminescence; inhibition, % at 9.12 µM; hit rate 1.4% among 640,000; AID 1259422; in the data active = inhibition above about 32%
GPR151 conf act – confirmation of human GPR151 activators. shares compounds with GPR151 activ. GPR151 PathHunter beta-arrestin cells, luminescence, 90 min; % of EA-reagent control over plate median. activation, % at 11.2 µM. 6,700 tested, under 10 active. AID 1508609;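 active = mean percent activation across replicates above the confirmation screen cutoff of 4.91%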
GPR119 ag – counter-screen for GPR151 activators: effect on human GPR119; activation, % at 11.2 µM; hit rate 0.3% among 6,700; GPR119 PathHunter beta-arrestin cells, luminescence, 90 min; 0 = compound-well median, 100 = enzyme-acceptor control; shares compounds with GPR151 activ;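 active = mean percent activation in the counterscreen above 29.09%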;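 also: counterscreen on off-target GPR119 to flag nonselective hits from the GPR151 activator screen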
Large screens that a line does not name were inactive (follow-up assays come after a bar, where shown).

Nc1cccc(-c2nc3ccc(Cc4ccc5nc(-c6cccc(N)c6)[nH]c5c4)cc3[nH]2)c1	GPR151 activ 7.0 | GPR151 conf act inactive | GPR119 ag inactive
O=C(CSc1nc(Nc2ccc3c(c2)OCO3)c2ccccc2n1)c1ccccc1	GPR151 activ 5.3 | GPR151 conf act inactive | GPR119 ag inactive
COc1ccc(/C=N\NC(=O)c2ccc([N+](=O)[O-])cc2)cc1Cl	GPR151 activ 6.5 | GPR151 conf act inactive | GPR119 ag inactive
COc1cc(C(=O)N(Cc2nc(-c3ccc(C)cc3)no2)C(C)C)cc(OC)c1OC	GPR151 activ 8.3 | GPR151 conf act inactive | GPR119 ag inactive
CN1CCC(=NNC(=O)c2c[nH]c3ccccc23)CC1	none
CC(C)c1ccc(N(C)S(=O)(=O)c2ccc3[nH]cc(C(=O)NCCN4CCOCC4)c(=O)c3c2)cc1	GPR151 activ 5.1 | GPR151 conf act inactive | GPR119 ag inactive
O=C1CCCN1CCCNc1nc(-c2csc3ccccc23)nc2c1ncn2-c1ccccc1	GPR151 activ 5.8 | GPR151 conf act inactive | GPR119 ag inactive
Cc1c(S(=O)(=O)N2CCN(c3ccccc3)CC2)c(=O)n(C)c(=O)n1C	GPR151 activ 8.2 | GPR151 conf act inactive | GPR119 ag inactive
Cc1no[n+]([O-])c1COc1ccccc1C=C1C(=O)NC(=S)NC1=O	GPR151 activ 6.2 | GPR151 conf act inactive | GPR119 ag inactive
CCOC(=O)c1cnc2ccc(OCC)cc2c1Nc1cccc(OC)c1	none
Cc1cc(C(=O)N/N=C\c2ccc(Cl)cc2Cl)c(C)o1	none
Cc1nc2c(c(=O)[nH]1)CCN(Cc1ccc3ncccc3c1)C2	GPR151 activ 6.5 | GPR151 conf act inactive | GPR119 ag inactive
CCC(C)NC(=O)c1cn(-c2cccc(OC)c2)c(=O)c2ccccc12 (stereo not drawn)	GPR151 activ 5.4 | GPR151 conf act inactive | GPR119 ag inactive
CCOC(=O)c1c(NC(=O)c2cccnc2)sc(C(=O)OC(C)(C)C)c1C	none
Cc1ccc(NC(=O)CN(C)S(=O)(=O)c2ccc(Br)cc2)cc1Cl	GPR151 activ 9.5 | GPR151 conf act inactive | GPR119 ag inactive
O=C1CSC(=O)N1C1CCCCC1NC(=O)C1(c2cccs2)CCCC1 (stereo not drawn)	GPR151 activ 5.5 | GPR151 conf act inactive | GPR119 ag inactive
Nc1ccc(C(=O)OCCCc2nc3cc4ccccc4cc3[nH]2)cc1	none
O=C(CCNS(=O)(=O)c1cccc2nonc12)Nc1cccc(F)c1	none
CCCCNc1nc(SCc2ccccc2Cl)nc2ccccc12	none
CCCOc1ccccc1OCCCCN1CCN(C)CC1	none
CCOCCc1nnc(NC(=O)CC(c2ccccc2)c2ccccc2)s1	GPR151 activ 8.6 | GPR151 conf act inactive | GPR119 ag inactive
Cc1occc1-c1nn(C2CCN(C(=O)C(C)C)CC2)c(=O)o1	none
COc1ccc(OC)c(C(C)NC(=O)c2ccc(Cl)cc2)c1 (stereo not drawn)	none
Cc1nnsc1C(=O)N1C2CCC1CC(c1ccc(F)cc1)C2 (stereo not drawn)	GPR151 activ 12.2 | GPR151 conf act inactive | GPR119 ag inactive
CCN(CC)c1ncnc2sc(C(=O)Nc3ccc(C)c(F)c3)c(C)c12	GPR151 activ 9.1 | GPR151 conf act inactive | GPR119 ag inactive
CC(=O)Oc1ccc(N2C(=O)C3C4CCCC4=C4CCCC4C3C2=O)cc1 (stereo not drawn)	none
CC(C)c1ccc(NC(=O)C(c2ccccc2)N(C)C(=O)c2ccc(=O)[nH]c2)cc1 (stereo not drawn)	GPR151 activ 8.7 | GPR151 conf act inactive | GPR119 ag inactive
COc1ccc(C(=O)OCc2nc3ccccc3s2)cc1OC	none
Cc1cccc(C)c1NC(=O)C(c1ccccc1)N1CCN(c2ccccc2)CC1 (stereo not drawn)	none
COc1ccc(Cl)cc1NC(=S)N(Cc1cccc(Br)c1)CC1CCC(C(=O)O)CC1 (stereo not drawn)	GPR151 activ 15.2 | GPR151 conf act inactive | GPR119 ag inactive
O=C(Nc1ccccc1)N1CCC(CO)(CCc2ccccc2)CC1	GPR151 activ 9.9 | GPR151 conf act inactive | GPR119 ag inactive
O=C(NC(=O)c1ccc(Cn2cc(C(F)(F)F)ccc2=O)cc1)Nc1cccnc1	GPR151 activ 5.2 | GPR151 conf act inactive | GPR119 ag inactive
Cc1ccc(C(=O)N/C(=C\c2ccco2)C(=O)Nc2ccccc2)cc1C	GPR151 activ 5.6 | GPR151 conf act inactive | GPR119 ag inactive
Cc1nc2ccc(N/C=C3\C(=O)C(C)(C)Oc4ccc5ccc(=O)oc5c43)cc2s1	GPR151 activ 5.8 | GPR151 conf act inactive | GPR119 ag inactive
COc1ccc(/C=C/C(=O)Nc2ccc(S(=O)(=O)N3CCCC3)cc2)cc1	none
CSc1ccc(NC(=O)C2CC23CCN(Cc2coc4ccc(C)cc4c2=O)CC3)cc1 (stereo not drawn)	none
CSc1nsc(N/N=C/c2ccccc2)c1C#N	none
Cc1ccc(S(=O)(=O)Nc2ccc(C)c(Cl)c2)cc1	none
CCCS(=O)(=O)c1c(S(=O)(=O)CCC)c2ccc(C(C)=O)cn2c1C(=O)c1ccc(C)cc1	none
O=C(NCc1ccc2c(c1)OCO2)C1CC2CCCN2C12C(=O)Nc1ccccc12 (stereo not drawn)	GPR151 activ 5.1 | GPR151 conf act inactive | GPR119 ag inactive
COc1ccc(OC)c([C@@H]2Nc3ccc(C(=O)O)cc3[C@@H]3C=CC[C@@H]32)c1	none
COc1ccccc1C(=O)Oc1ccc(Cl)cc1NC1=NS(=O)(=O)c2ccccc21	none
Cc1nc2cc(-c3ccc(F)cc3)nn2c(NC2CCC(O)CC2)c1C (stereo not drawn)	none
CCOc1cc(/C=C(\C#N)C(N)=O)ccc1OCCOCCOc1ccc(C)cc1	none
COc1cccc(-c2nnc3sc(NC(=O)COc4ccccc4)nn23)c1	none
COc1ccc(NC(=O)C2CC(=O)NC(Nc3ccc(C)cc3C)=N2)cc1 (stereo not drawn)	GPR151 activ 12 | GPR151 conf act inactive | GPR119 ag inactive
CN1CCN(c2ccnc3c(-c4ccccc4Oc4ccccc4)cnn23)CC1	none
COc1ccc2nc(Nc3nc(-c4ccccc4)cc(=O)[nH]3)nc(C)c2c1	GPR151 activ 6.8 | GPR151 conf act inactive | GPR119 ag inactive
CC(=O)Nc1ccc(C(=O)CSc2nncn2C)cc1	GPR151 activ 9.6 | GPR151 conf act inactive | GPR119 ag inactive
CCNc1nc(NCC)n2c(SCC(=O)OCC)nnc2n1	GPR151 activ 26.0 | GPR151 conf act inactive | GPR119 ag inactive
O=c1[nH]c2ccc(S(=O)(=O)NCc3ccco3)cc2o1	GPR151 activ 6.0 | GPR151 conf act inactive | GPR119 ag inactive
N#CCn1cnc2c(nnn2-c2cccc(F)c2)c1=O	GPR151 activ 6.1 | GPR151 conf act inactive | GPR119 ag inactive
